# This is a sample that favours compounds with a hit; in the whole collection about 2% have one here.
# CHO-K1 Ca PAM = counter-screen for M1 PAMs: effect in parental CHO-K1 cells. 0.02% of 360,000 active. ATP EC20, Fluo-8 calcium fluorescence; 0% at ATP EC20, 100% at ATP max. AID 602247. activation, % at 3 µM;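 active = activation above the run cutoff, the mean activation of all test compounds plus 3 SD, cut at about 40% in these data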;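 also: peak over basal fluorescence ratio in a 140 s read after ATP addition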
# M4 antag = antagonists of human muscarinic M4 receptor (CHRM4) | CHO-hM4 cells, ACh EC80, Fluo-8 calcium fluorescence | inhibition, % at 3 µM | 0.73% of 360,000 active;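 active = inhibition above its plate's cutoff, the mean inhibition of sample wells plus 3 SD, cut at about 27% in these data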;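 also: 0% = acetylcholine EC80 with DMSO and 100% = DMSO without agonist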
# Target sequence (P08173 whole entry, looked up): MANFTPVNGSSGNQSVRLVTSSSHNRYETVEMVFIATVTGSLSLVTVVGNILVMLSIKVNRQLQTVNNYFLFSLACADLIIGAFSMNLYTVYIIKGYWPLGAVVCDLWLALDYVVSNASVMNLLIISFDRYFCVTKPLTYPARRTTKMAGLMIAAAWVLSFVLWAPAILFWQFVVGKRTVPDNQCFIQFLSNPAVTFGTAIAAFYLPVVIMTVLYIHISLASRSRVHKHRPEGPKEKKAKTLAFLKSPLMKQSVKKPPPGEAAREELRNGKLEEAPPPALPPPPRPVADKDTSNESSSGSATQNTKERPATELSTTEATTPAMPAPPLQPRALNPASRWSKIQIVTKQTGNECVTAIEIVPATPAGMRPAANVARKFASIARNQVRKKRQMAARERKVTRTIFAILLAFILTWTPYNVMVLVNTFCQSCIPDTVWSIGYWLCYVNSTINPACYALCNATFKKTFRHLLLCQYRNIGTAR
# CHRM4 PAM = CHRM4 positive allosteric modulation | 0.4% of 360,000 active | activation, % at 3 µM | CHO-K1 hM4/Gqi5, Fluo-8 calcium fluorescence, ACh EC20; 0% = ACh EC20, 100% = maximal ACh;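 active = activation above its plate's cutoff, the mean activation of sample wells plus 3 SD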
# CHO-K1 Ca ag = nonselective activator or artifact in parental CHO-K1 cells; 0.48% of 360,000 active; AID 602248; activation, % at 3 µM; Fluo-8 calcium fluorescence; scaled to maximal ATP response, vehicle zero; in the data active = activation above about 15%;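 also: untransfected CHO-K1 host cells lacking M1 receptor as counterscreen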
# CHO-K1 Ca antag = M1 antagonist counterscreen hit in parental CHO-K1 cells; ATP-induced calcium, Fluo-8 fluorescence; inhibition, % at 3 µM; 0.6% of 360,000 active; AID 602250;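 active = inhibition above a per-plate cutoff, the plate's mean sample inhibition plus 3 SD, cut at about 24% in these data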;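 also: 0% = DMSO plus EC80 ATP and 100% = DMSO alone without ATP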
# M4 ag = agonists of human muscarinic M4 receptor (CHRM4) | P08173 | 0.14% of 360,000 active | activation, % at 3 µM | CHO-K1 hM4/Gqi5, Fluo-8 calcium fluorescence; vehicle 0%, full acetylcholine response 100%;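 active = activation above the run mean over all test wells plus 3 SD, cut at about 32% in these data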;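 also: peak over basal fluorescence ratio per well then scaled between controls; 0% = DMSO wells and 100% = acetylcholine at EC100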
# * hit, by the source's call; · = no result given.
SMILES,CHO-K1 Ca PAM,M4 antag,CHRM4 PAM,CHO-K1 Ca ag,CHO-K1 Ca antag,M4 ag
COc1ccccc1CN1C[C@@H]2C[C@@H](c3cccc(C)n3)N3CCC[C@@]23C1=O,16.5,8.6,-2.7,0.1,2.8,1.0
CC(C)CCNC(=S)Nc1ccc([N+](=O)[O-])cc1,-11.5,10.2,-6.2,12.7,28.9*,8.0
COC(=O)CCC(NS(=O)(=O)OCC(Cl)(Cl)Cl)c1ccccc1 (stereo not drawn),1.6,-2.8,-2.2,0.1,-7.0,0.7
CCn1c(=O)cc(SCC(=O)Nc2cccnc2)c2ccccc21,-9.2,6.8,-14.3,1.1,24.6*,1.6
Cc1cc(NC(=O)CCSc2nc(-c3ccco3)cc(C(F)(F)F)n2)no1,11.2,7.7,5.9,0.4,11.3,0.6
C#CCOCCOCCOCCNc1nc(N2CCN(C(=O)C([C@@H](C)O)n3cc([C@@H](N)CCCCN)nn3)CC2)nc(N2CCN(C(=O)[C@H](CC(N)=O)n3cc(C(N)[C@@H](C)CC)nn3)CC2)n1 (stereo partly drawn),7.0,35.0*,-11.9,0.4,-11.9,-0.8
COc1ccc(C=NN=C2c3ccccc3-c3ccccc32)cc1O,11.1,-2.6,2.9,1.2,-13.8,1.3
O=C(OCC#CCSc1nnc(-c2ccncc2)o1)c1cccs1,18.0,7.4,-1.4,17.4*,-6.2,1.2
O=C(COC(=O)[C@H](Cc1c[nH]c2ccccc12)NC(=O)c1ccc(Cl)cc1)Nc1ccc2c(c1)OCO2,13.0,21.2,-11.9,0.7,4.3,1.9
CCC(C)(C)C1CCc2c(sc(NC(=O)c3ccoc3C)c2C(N)=O)C1 (stereo not drawn),9.7,2.9,-6.7,0.3,-1.8,0.2
COc1ccc2nc3oc(C(=O)Nc4ccc(OC)c(OC)c4)cc3cc2c1,3.2,3.9,8.4,0.1,0.2,-0.1
CC(C)(C)c1nnc(NC(=O)Nc2ccc(Cl)cc2)s1,-5.2,-1.2,-7.5,-0.3,1.2,1.2
Cc1ccccc1NC(=O)CSc1nnc(NC(=O)c2ccco2)s1,11.4,3.6,4.6,0.7,-2.0,0.5
O=C(Nc1cc(-c2nc3ccccc3s2)ccc1Cl)c1ccc2c(c1)OCO2,15.7,-17.9,9.4,0.1,-21.1,0.9
O=C(Nc1ccc([N+](=O)[O-])cc1)Nc1nc(-c2ccc(Cl)s2)cs1,-4.5,26.1,-9.9,10.4,34.1*,12.4
COc1ccc(S(=O)(=O)NCCSCc2ccco2)cc1,-6.7,10.6,-0.8,-0.4,27.7*,1.0
CCn1c(C)cs/c1=N\C(=S)Nc1ccccc1C,-13.6,1.5,-5.6,-0.1,23.9*,-0.7
Cc1ccc(S(=O)(=O)N2CCN(C(=O)C3CCN(c4ncnc5sc(C)c(C)c45)CC3)CC2)c(C)c1,9.7,-4.1,26.4*,-0.3,-12.6,2.5
COC(=O)C1=C(C)NC2=C(C(=O)CCC2)C1c1ccc(-c2ccsc2C(=O)OC)o1 (stereo not drawn),-17.1,4.3,-29.5,4.4,23.4,37.5*
Cc1c(C(=O)OC(C)C(C)C[N+](C)(C)C)oc2ccccc12 (stereo not drawn),0.1,77.2*,-22.2,0.0,9.2,0.1
O=c1oc2ccccc2c(NCc2cccc(F)c2)c1[N+](=O)[O-],15.8,6.1,-0.5,5.9,-32.3,10.2
CCC1Oc2ccccc2N(CC(=O)NCCCN2CCOCC2)C1=O (stereo not drawn),-1.4,-18.6,6.8,-0.7,26.9*,0.4
CC(OC(=O)CCCN=C1NS(=O)(=O)c2ccccc21)C(=O)N(C)c1ccccc1 (stereo not drawn),8.0,-12.3,1.2,0.3,-9.3,1.8
Cc1ccc(C)c(NC(=O)Nc2ccc3c(c2)OCO3)c1,-15.3,-0.3,-2.0,-0.1,29.2*,0.4
Cc1cc(C(=O)CN2C(=O)NC(C)(c3ccccc3)C2=O)c(C)n1CC1CCCO1 (stereo not drawn),7.9,27.1*,18.1,2.3,-8.7,3.4
SMILES,CHO-K1 Ca PAM,M4 antag,CHRM4 PAM,CHO-K1 Ca ag,CHO-K1 Ca antag,M4 ag
Cc1ccc(-c2cnc(NCc3cc4c(cc3[N+](=O)[O-])OCO4)n2C)cc1C,18.6,4.0,-7.2,17.0*,-7.5,2.5
CCOC(=O)C(NC(=O)CC)(Nc1ccccc1OC)C(F)(F)F (stereo not drawn),23.0,-6.9,1.9,0.2,-21.2,0.8
CN(C)CCC(O)(c1ccccc1)c1ccccc1,1.5,25.6,-17.3,0.5,-14.0,0.6
CC(=O)Nc1nc(-c2ccc([N+](=O)[O-])cc2)cs1,8.9,-4.6,0.8,9.3,-4.4,0.8
Cc1ccc(NC(=O)COC(=O)Cn2ccc(C(F)(F)F)n2)cc1Cl,2.7,-19.6,22.3*,-0.2,-5.3,-0.2
CCCn1c(=S)[nH]c2cc(C(=O)N3CCN(c4ccccc4OC)CC3)ccc2c1=O,11.3,38.9*,8.0,0.1,-20.4,1.8
COc1ccc(C(=O)NC(=S)NNC(=O)c2ccccc2C)cc1,-30.8,11.6,-51.3,85.0*,23.9*,122.6*
Cc1ccc(CNC(=O)C(NS(=O)(=O)c2ccc3nc(C)sc3c2)C(C)C)cc1 (stereo not drawn),11.6,19.0,3.0,-0.5,-6.4,1.0
CCc1ccc(NC(=O)CSc2nc3cc(C(=O)OC)ccc3c(=O)n2Cc2ccco2)cc1,-0.9,0.1,1.8,0.3,10.1,0.4
Cc1ccc(S(=O)(=O)N2CCOC2CNC(=O)C(=O)NCC(C)C)cc1 (stereo not drawn),1.1,-9.5,22.4*,0.8,-10.9,2.1
COc1ccc(C(=O)C2CCCN(C3Cc4ccccc4C3)C2)cc1OC (stereo not drawn),-10.0,29.4*,-17.7,-0.1,2.1,0.8
CCCCNC(=S)NC(=O)c1ccc([N+](=O)[O-])cc1,5.4,-8.6,-5.6,-0.1,-9.4,-0.8
CC1(C)CC(=O)c2ccc(OCc3ccc([N+](=O)[O-])cc3)cc2O1,-19.8,3.5,-3.2,-0.5,29.8*,0.1
CCOc1ccc(NC(=O)C2CCN(C(=O)C3CC(=O)N(c4ccc(C)cc4)C3)CC2)cc1 (stereo not drawn),-2.7,-7.6,19.3*,1.0,-22.2,1.1
CCOc1ccc(OCc2ccc(C(=O)NN=Cc3ccc[nH]3)cc2)cc1,-10.0,-3.2,7.2,0.1,4.0,3.4
CCN(CC)CC#CC(O)(c1ccccc1)c1ccccc1,17.5,88.5*,-24.3,3.7,-22.7,0.3
Cc1ccc2nc(NC(=O)Cc3cccs3)sc2c1,5.8,9.0,-0.2,7.6,9.0,-1.7
CC/C(=N\NC(=O)CSCc1ccccc1Cl)c1ccc2c(c1)OCCO2,14.8,-3.5,-2.8,3.1,-5.3,3.5
CC1(C)CC(=O)C(C=NCC(O)c2ccccc2)=C(O)C1 (stereo not drawn),15.4,-0.7,-2.6,0.5,-6.0,-0.2
O=c1c(O)c(-c2cccs2)oc2ccc(Cl)cc12,-10.7,32.2*,-17.8,76.6*,21.0,344.0*
Cc1ccc(S(=O)(=O)NN(Cc2ccccc2)Cc2ccccc2)cc1,22.9,-12.3,1.3,0.5,-2.7,-2.6
COC(=O)c1cc2c(cc1Cl)N1CCCCCC1=NS2(=O)=O,-21.4,-2.0,-8.2,0.1,23.8*,-0.1
NC(=O)COC(=O)C1c2ccccc2Oc2ccccc21,-8.7,1.7,-2.7,2.1,-17.0,0.5
